PubChem BioAssay (NCI)
About 83,000 compounds went through this panel and 20% of them were active in at least one assay; those are over-represented in the sample as a whole.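 Note: values are percent growth. 100 is the growth of untreated cells, values between 100 and 0 indicate rising inhibition; between -100 and 0 indicates cell death.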 A number with no mark means an inactive call. The source made the active and inactive calls. Rule for the calls: active = growth percent below 10; inactive = the rest.

Experiments:
Test in all cases: NCI-60 one-dose screen, 48 h (100 = growth as untreated, 0 = no growth, -100 = all killed)
Conditions in all cases: 10 µM unless noted
SK-MEL-2 melanoma = system: SK-MEL-2 melanoma
EKVX NSCLC = system: EKVX NSCLC
SN12C renal = system: SN12C renal
UO-31 renal = system: UO-31 renal
TK-10 renal = system: TK-10 renal
ACHN renal = system: ACHN renal
CAKI-1 renal = system: CAKI-1 renal
A498 renal = system: A498 renal
CCRF-CEM leukemia = system: CCRF-CEM leukemia
MOLT-4 leukemia = system: MOLT-4 leukemia

Row | Compound | growth (SK-MEL-2 melanoma) | growth (EKVX NSCLC) | growth (SN12C renal) | growth (UO-31 renal) | growth (TK-10 renal) | growth (ACHN renal) | growth (CAKI-1 renal) | growth (A498 renal) | growth (CCRF-CEM leukemia) | growth (MOLT-4 leukemia)
1 | CS(=O)c1cccc(-c2ccc3nc(N)n(-c4ccc(C(F)(F)F)cc4)c(=O)c3c2)c1 (stereo not drawn) | 98.2% | 108% | 96.3% | 75.8% | 94.7% | 105% | 96.3% | 107% | 99.7% | 
2 | O=C(Nc1cccc(Oc2nnc(Cl)c3ccccc23)c1)Nc1ccc(Cl)c(C(F)(F)F)c1 | -72.1% (active) | -6.74% (active) | -71.9% (active) | -28.4% (active) | -51.5% (active) | -8.47% (active) | 11.7% | -82.7% (active) | -5.44% (active) | 
3 | NC(N)=Nc1nc2ccccc2n2c1nc1ccccc12 | 70.3% | 36.3% | 28.3% | 34.3% | 46.2% | 11.7% | 23.2% | 52.5% | 25.7% | 7.99% (active)
4 | CN(c1ccccc1)c1ccc2c(c1)OCCC21CC1Nc1cnccc1C(=O)O (stereo not drawn) | 97.5% | 93.1% | 82.9% | 87.4% | 79.5% | 66.7% | 76.3% | 59.7% | 47.2% | 45.8%
5 | C#Cc1cccc(NC(=O)c2ccc(NC(=O)CCl)cc2)c1 | 31.3% [8.25 µM] | 104% [8.25 µM] | -78.4% [8.25 µM] (active) | -99.2% [8.25 µM] (active) | -63.2% [8.25 µM] (active) | -98.2% [8.25 µM] (active) | 9.54% [8.25 µM] (active) | 65% [8.25 µM] | 12.1% [8.25 µM] | 14% [8.25 µM]
6 | CCN(CC)c1ccc(C(=O)c2ccc(N(CC)CC)cc2)cc1 | 18.7% | 55% | 40.8% | 60.4% | 35.1% | 53.1% | 43.4% | 41.1% | 19.8% | 24.3%
7 | Nc1n[nH]c2cc(F)c([C@@H]3Nc4c(F)cc5[nH]ncc5c4[C@H]4C5CCC(C5)[C@@H]34)cc12 (stereo partly drawn) | 43.5% | 63.2% | 17.3% | 36.5% | 76.3% | 24.4% | 6.94% (active) | -38.9% (active) | 17.8% | 14.8%
8 | Cn1c(I)c(C#C[Si](C)(C)C)c(=O)n(C(=O)c2ccccc2)c1=O | 81% | 91.2% | 51% | -78.4% (active) | 43.6% | 11.5% | 40.9% | 105% | -57.5% (active) | -69.9% (active)
9 | COc1ccc(Nc2nnc(SCc3ccccc3F)s2)cc1 | 82.9% | 94.9% | 107% | 78.6% | 123% | 106% | 103% | 91.4% | 76.4% | 94.8%
